Data on one compound can be found in PubChem BioAssay (NCATS).

SMILES strings stand for the structures. Values without a mark were called inactive. Results filed as inconclusive are left out. Active and inactive are the calls of the source. Unless noted, calls come from the whole dose curve; as a rule, active = well fitted curve in the direction sought with a large enough effect; inconclusive = small, poorly fitted or top-dose-only effect, or another doubt; inactive = no such curve, though single readings can be large; an effect the other way counts as inactive or inconclusive.

Experiment [1] is described as follows: Validation of Assay for Modulators of Lamin A Splicing (AID 1459; active = well fitted curve in the direction sought with a large enough effect in the signal ratio; the % refers to the signal ratio;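 note: cells exposed to compound for two days before reading; 0% is about no effect; ratio rise marks activators and ratio drop marks inhibitors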). The procedure, abridged: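 HeLa S3 lamin A-EGFP/DsRed2 stable clone, 600 cells/well, Opti-MEM 2% FBS; compounds by pin tool; 48 hrs, 37 °C/5% CO2; Acumen 488 nm scan, objects 10-100 um; GFP/RFP intensity ratio.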
Experiment [2] concerns the target DNA repair nuclease/redox regulator APEX1 (Homo sapiens) (UniProt P27695). Briefly: qHTS Validation Assay for Inhibitors of the Human Apurinic/apyrimidinic Endonuclease 1 (APE1) (AID 1705;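 note: TAMRA fluorescence gain over two minutes as APE1 cuts a quenched THF abasic duplex; series mostly up to about 57 µM; % is set by controls: 0 for no effect and ±100 for the full control effect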). The procedure, abridged:
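qHTS, 1536-well. APE1 + cpd 15 min RT → 50 nM TAMRA/BHQ-2 THF-abasic dsDNA substrate → kinetic fluorescence, 3 reads/60 s; delta(read3−read1) = reaction progress. No-enzyme buffer = negative control.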

Experiment [3] can be described thus: Counterscreen for APE1 Inhibitors: Fluorescent Dye Displacement Validation Assay (AID 1707).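 Note: plate controls were ThO with dsDNA and no compound for no effect and ThO without dsDNA for full effect.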 The essentials: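 Loss of Thiazole Orange fluorescence marks promiscuous DNA binders. The dye (250 nM) is mixed with 50 nM abasic-site dsDNA in pH7.5 Tris buffer containing MgCl2, then compounds are added and emission is read once.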
A general note: Counterscreens check selectivity or assay interference.

The target of experiment [4] is Endonuclease 4 (Escherichia coli (strain K12)) (UniProt P0A6C1). Put plainly: Counterscreen for APE1 Inhibitors: qHTS Validation Assay for Inhibitors of Endonuclease IV (AID 1708). Note: % is set by controls: 0 for no effect and ±100 for the full control effect. The essentials:
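Measured as reaction progress, the fluorescence gain between first and third kinetic reads after adding 50 nM TAMRA/BHQ-2 THF duplex to 2 nM enzyme preincubated 15 min with compound; 2 mM MgCl2, pH 7.5.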

A short description of experiment [5]: qHTS for differential inhibitors of proliferation of Plasmodium falciparum line 7G8 (AID 1815).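 Note: parasite growth measured after three days of incubation; plate controls were vehicle wells for no effect and reference inhibitor wells for full effect.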 On the technique in general: qHTS replaces the single test concentration by a dilution series.
The nature of experiment [6]: qHTS for differential inhibitors of proliferation of Plasmodium falciparum line 3D7 (AID 1876).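 Note: parasite growth measured after three days of culture; 0% = vehicle wells and -100% = reference inhibitor wells.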
A short description of experiment [7]: qHTS for differential inhibitors of proliferation of Plasmodium falciparum line D10 (AID 1877).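 Note: parasites grown with compound for 72 h before DNA staining; plate controls were vehicle wells for no effect and reference inhibitor wells for full effect.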
A short description of experiment [8]: qHTS for differential inhibitors of proliferation of Plasmodium falciparum line Dd2 (AID 1882).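 Note: series mostly up to about 29 µM; compound exposure of 72 h on infected erythrocytes; plate controls were DMSO vehicle for no effect and 0.29 µM artemisinin for full effect; nearly all actives have a fitted effect of over 65% in size.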 The settings on record: Potency: Plasmodium falciparum Dd2 proliferation inhibition. The essentials:
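RBC culture, 0.3% parasitemia / 2.5% Hct final; cpd added by pin tool in DMSO; 72 h, 37 C, 5% CO2; lysis buffer + SYBR Green I, o/n RT dark; FI 485/535; norm. to artemisinin 0.29 uM and DMSO.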

A short description of experiment [9]: qHTS for differential inhibitors of proliferation of Plasmodium falciparum line W2 (AID 1883).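 Note: parasites grown with compound for 72 h before lysis and staining; 0% = vehicle wells and -100% = control inhibitor wells.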 The settings on record: Potency: Plasmodium falciparum W2 proliferation inhibition.
Experiment [10] is described as follows: qHTS for differential inhibitors of proliferation of Plasmodium falciparum line HB3 (AID 1886).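 Note: parasites grown with compound for 72 h before SYBR Green readout; plate controls were vehicle for no effect and reference inhibitor for full effect.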 The conditions noted are these: Potency: Plasmodium falciparum HB3 proliferation inhibition.
The target of experiment [11] is Ferritin light chain (Equus caballus) (UniProt P02791). Put plainly: qHTS Validation Assay for Identification of Novel General Anesthetics (AID 2323). Note: series mostly up to about 77 µM; % is set by controls: 0 for no effect and ±100 for the full control effect. The procedure, abridged:
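Fluorescence at 535 nm (excitation 380 nm) reported loss of 1-AMA binding to horse-spleen apoferritin (10 uM) in PBS with 50% saturated 1-aminoanthracene, after 10 min room-temperature incubation with compound; values from Hill fits of normalized response.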

Experiment [12] addresses ATP-dependent DNA helicase Q1 (Homo sapiens) (UniProt P46063). Put plainly: qHTS Validation Assay for Inhibitors of RecQ-Like Dna Helicase 1 (RECQ1) (AID 2353).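 Note: plate controls were DMSO vehicle for no effect and enzyme-free control for full effect.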 The procedure, abridged: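 RECQ1T1 50 nM; forked duplex (20 bp + 30-nt ss tails) 200 nM, ATP 2 mM final; pH 8.0, 2 mM MgCl2, 2.5 ug/ml poly(dI-dC); 15 min compound preincubation; discontinuous kinetic read over 2 h at RT.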

Experiment [13] is described as follows: Validation screen for small molecules that induce DNA re-replication in MCF 10A normal breast cells (AID 463097). Note: 0% is about no effect; nearly all actives have a fitted effect of over 60% in size. The essentials:
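Image-based qHTS: normal breast cells are incubated with compound for 48 hr, stained with Hoechst, and scanned for total nuclear fluorescence. Compounds raising the fraction of nuclei with elevated DNA content count as re-replication inducers.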

A short description of experiment [14]: Quantitative high throughput screen for delayed death inhibitors of the malarial parasite plastid, 96 hour incubation (AID 488745).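 Note: luciferase-expressing P. falciparum in erythrocytes at 2% hematocrit and 0.1% parasitemia; series mostly up to about 29 µM; % is set by controls: 0 for no effect and ±100 for the full control effect; nearly all actives have a fitted effect of over 70% in size.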 The essentials:
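Luciferase-expressing P. falciparum, infected RBCs 2% Hct/0.1% parasitemia (final); 96 h cpd exposure, 37 C, 5% CO2; RPMI 1640 + 0.5% Albumax, bicarbonate, gentamycin. Readout: luminescence loss = growth inhibition.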

Experiment [15] is described as follows: Quantitative high throughput screen for delayed death inhibitors of the malarial parasite plastid, 48 hour incubation (AID 488752). Note: % is set by controls: 0 for no effect and ±100 for the full control effect; nearly all actives have a fitted effect of over 65% in size. The essentials: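 Luciferase-expressing P. falciparum in RBCs, 2% Hct, 0.1% parasitemia final; RPMI 1640 + 0.5% Albumax; 48 h, 37 C, 5% CO2; luminescence readout, signal drop = growth inhibition.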
For experiment [16], the target named is M-phase phosphoprotein 8 (Homo sapiens) (UniProt Q99549). Put plainly: qHTS Validation Assay for Inhibitors for MPP8 Chromodomain Interactions with Methylated Histone Tails (AID 488949). Note: potency is the fitted concentration of half-maximal effect; nearly all actives have a fitted effect of over 55% in size. The procedure, abridged:
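50 nM MPP8 + 50 nM b-H3K9me3 peptide, PBS pH 7.4/0.01% Tween-20, 30 min RT; + cpd 30 min RT; + AlphaScreen donor/Ni-chelate acceptor beads 10 ug/mL final, 30 min dark; luminescence read.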

The target of experiment [17] is Transient receptor potential cation channel subfamily V member 1 (Homo sapiens) (UniProt Q8NER1). Briefly: HTS Assay for Compounds that Act as Enhancers of the Vanilloid Receptor 1 (AID 488979). Note: 0% is about no effect. The procedure, abridged: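 TRPV1-expressing cells loaded with Fluo-8 calcium dye; compounds added and calcium influx read kinetically for 3 min (agonist phase), then capsaicin at EC20 added and read 2 min more for enhancement. Fluorescence ex 480/em 520 nm.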
Sequence of Transient receptor potential cation channel subfamily V member 1 (Homo sapiens) (Q8NER1 whole entry, looked up): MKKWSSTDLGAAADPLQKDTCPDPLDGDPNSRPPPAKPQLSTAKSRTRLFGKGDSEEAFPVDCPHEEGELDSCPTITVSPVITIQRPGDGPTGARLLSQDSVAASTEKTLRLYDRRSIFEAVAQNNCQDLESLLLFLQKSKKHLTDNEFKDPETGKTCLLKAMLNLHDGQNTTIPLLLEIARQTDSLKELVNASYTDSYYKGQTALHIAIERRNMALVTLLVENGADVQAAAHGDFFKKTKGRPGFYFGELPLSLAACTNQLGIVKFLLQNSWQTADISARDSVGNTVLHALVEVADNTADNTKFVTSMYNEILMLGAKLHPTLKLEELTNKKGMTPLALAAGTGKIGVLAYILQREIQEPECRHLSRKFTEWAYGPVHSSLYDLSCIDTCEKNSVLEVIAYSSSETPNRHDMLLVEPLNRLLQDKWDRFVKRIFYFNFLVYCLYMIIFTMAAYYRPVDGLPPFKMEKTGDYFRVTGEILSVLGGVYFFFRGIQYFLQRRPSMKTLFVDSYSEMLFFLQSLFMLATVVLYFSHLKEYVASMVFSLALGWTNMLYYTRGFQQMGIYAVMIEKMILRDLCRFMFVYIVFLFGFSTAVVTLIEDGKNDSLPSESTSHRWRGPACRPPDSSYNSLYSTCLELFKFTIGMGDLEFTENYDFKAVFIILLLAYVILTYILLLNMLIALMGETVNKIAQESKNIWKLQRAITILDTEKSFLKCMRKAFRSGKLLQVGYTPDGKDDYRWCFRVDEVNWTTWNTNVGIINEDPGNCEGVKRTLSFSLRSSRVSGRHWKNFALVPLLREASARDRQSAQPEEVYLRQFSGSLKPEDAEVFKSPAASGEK

Experiment [18] deals with Thyrotropin receptor (Homo sapiens) (UniProt P16473). Put plainly: qHTS Assay for Antagonists of the Thyroid Stimulating Hormone Receptor (AID 488980). Note: series mostly up to about 58 µM; 0% is about no effect. The essentials:
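Readout is cAMP by HTRF competition between cellular cAMP and cAMP-d2 for a cryptate-labelled antibody. Antagonism was assessed in TSHR-transfected HEK293 cells stimulated with 4 nM TSH (EC80, final) in the presence of RO 20-1724.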

For experiment [19], the target named is Thyrotropin-releasing hormone receptor (Homo sapiens) (UniProt P34981). Put plainly: qHTS for Small Molecule Agonists and Allosteric Enhancers of Human TRH Receptor: Validation Screen for Agonists (AID 493127;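 active = calcium activation more than 3 SD above the typical response in the agonist read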;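 note: intracellular calcium rise by fluo-8 fluorescence before TRH EC20 addition; 0% is about no effect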). The conditions noted are these: TRH receptor agonist cell assay; at 2 µM; stronger effect = higher value. The essentials: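 Read-out: intracellular calcium release measured kinetically by FDSS (fluo-8, ex 480/em 530 nm), 1 reading/s after a 10-cycle baseline. TRHR cells, 2000/well, cultured 18 h at 33.5C, dye-loaded at room temp. Compound-evoked positive calcium signal flags agonists.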
Sequence of Thyrotropin-releasing hormone receptor (Homo sapiens) (P34981 whole entry, looked up): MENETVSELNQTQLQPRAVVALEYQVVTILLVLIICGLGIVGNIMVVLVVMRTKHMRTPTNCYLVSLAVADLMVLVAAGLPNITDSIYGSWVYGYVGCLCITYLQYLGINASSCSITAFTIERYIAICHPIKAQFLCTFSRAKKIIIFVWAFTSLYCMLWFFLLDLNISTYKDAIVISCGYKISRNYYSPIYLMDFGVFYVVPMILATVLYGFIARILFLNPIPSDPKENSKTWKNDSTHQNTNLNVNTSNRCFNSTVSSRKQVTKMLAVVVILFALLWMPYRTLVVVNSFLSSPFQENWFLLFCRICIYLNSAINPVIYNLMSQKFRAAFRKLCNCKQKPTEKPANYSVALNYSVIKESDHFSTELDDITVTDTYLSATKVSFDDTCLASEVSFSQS

Experiment [20] addresses Galactokinase (Homo sapiens) (UniProt P51570). Briefly: qHTS Validation Assay for Inhibitors of Human Galactokinase (GALK) (AID 493189). Note: 0% is about no effect. The procedure, abridged:
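5 nM GALK / 100 uM galactose / 35 uM ATP, 20 mM HEPES pH8.0, 5 mM MgCl2, 60 mM NaCl, 1 mM DTT, 0.01% BSA (final). RT 1 h; Kinase-Glo Plus luminescence.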

Experiment [21] in a line: Validation screen for small molecules that induce DNA re-replication in SW480 colon adenocarcinoma cells (AID 504364). Note: 0% is about no effect. The essentials:
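Read-out: total Hoechst intensity of nuclei by fluorescence scanning imager; hits raise the fraction of nuclei with elevated DNA content. Cells received compound for 48 hr at 37 C before a 40 min stain.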

Sequence of ATP-dependent DNA helicase Q1 (Homo sapiens) (P46063 whole entry, looked up): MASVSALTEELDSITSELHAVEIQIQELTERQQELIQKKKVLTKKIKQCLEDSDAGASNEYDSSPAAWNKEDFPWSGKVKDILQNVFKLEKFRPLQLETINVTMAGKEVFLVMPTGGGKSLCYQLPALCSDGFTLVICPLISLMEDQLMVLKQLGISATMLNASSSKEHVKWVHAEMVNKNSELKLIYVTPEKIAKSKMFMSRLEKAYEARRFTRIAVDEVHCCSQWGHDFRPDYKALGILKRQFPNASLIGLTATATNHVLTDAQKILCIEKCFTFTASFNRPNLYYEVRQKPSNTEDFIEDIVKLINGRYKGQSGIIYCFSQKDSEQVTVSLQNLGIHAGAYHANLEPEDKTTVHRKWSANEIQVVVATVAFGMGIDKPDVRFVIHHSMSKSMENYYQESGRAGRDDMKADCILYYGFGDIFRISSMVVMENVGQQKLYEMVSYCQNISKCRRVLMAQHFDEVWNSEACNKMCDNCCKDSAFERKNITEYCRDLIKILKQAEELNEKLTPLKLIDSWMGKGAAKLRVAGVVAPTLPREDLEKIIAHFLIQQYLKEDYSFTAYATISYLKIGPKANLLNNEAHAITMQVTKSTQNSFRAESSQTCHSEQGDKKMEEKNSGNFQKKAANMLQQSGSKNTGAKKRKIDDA
Sequence of Galactokinase (Homo sapiens) (P51570 whole entry, looked up): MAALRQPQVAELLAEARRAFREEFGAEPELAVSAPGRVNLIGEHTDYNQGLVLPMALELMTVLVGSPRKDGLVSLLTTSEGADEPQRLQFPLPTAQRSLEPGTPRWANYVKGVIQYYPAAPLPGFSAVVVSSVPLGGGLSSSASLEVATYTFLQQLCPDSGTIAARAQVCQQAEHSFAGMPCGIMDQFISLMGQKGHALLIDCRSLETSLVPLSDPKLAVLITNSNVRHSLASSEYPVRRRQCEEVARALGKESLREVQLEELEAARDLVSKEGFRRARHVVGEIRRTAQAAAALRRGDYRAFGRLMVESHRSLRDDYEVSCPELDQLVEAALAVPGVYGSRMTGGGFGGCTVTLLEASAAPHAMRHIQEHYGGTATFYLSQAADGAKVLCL
Sequence of M-phase phosphoprotein 8 (Homo sapiens) (Q99549 whole entry, looked up): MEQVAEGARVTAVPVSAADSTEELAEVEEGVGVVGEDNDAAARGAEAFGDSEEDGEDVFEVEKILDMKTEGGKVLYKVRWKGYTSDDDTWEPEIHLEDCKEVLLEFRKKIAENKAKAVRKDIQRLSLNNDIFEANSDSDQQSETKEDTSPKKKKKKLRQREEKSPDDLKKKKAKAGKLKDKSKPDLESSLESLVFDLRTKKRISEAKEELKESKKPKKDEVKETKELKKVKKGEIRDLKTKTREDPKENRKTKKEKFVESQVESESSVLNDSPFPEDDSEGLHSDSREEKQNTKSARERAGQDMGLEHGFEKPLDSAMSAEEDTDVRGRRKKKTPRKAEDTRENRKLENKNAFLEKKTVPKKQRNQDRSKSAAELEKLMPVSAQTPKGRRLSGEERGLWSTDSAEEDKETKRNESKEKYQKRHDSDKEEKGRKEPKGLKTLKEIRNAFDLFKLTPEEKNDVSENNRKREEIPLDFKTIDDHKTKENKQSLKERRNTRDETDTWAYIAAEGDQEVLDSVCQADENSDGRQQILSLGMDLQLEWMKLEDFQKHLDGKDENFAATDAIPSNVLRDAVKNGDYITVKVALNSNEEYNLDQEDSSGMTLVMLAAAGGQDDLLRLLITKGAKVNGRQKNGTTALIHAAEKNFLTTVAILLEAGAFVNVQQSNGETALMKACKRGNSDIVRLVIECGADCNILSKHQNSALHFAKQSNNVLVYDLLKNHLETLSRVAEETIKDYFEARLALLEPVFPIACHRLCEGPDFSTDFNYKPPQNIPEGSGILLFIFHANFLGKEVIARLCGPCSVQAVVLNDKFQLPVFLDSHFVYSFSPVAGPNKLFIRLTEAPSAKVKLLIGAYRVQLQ
Sequence of DNA repair nuclease/redox regulator APEX1 (Homo sapiens) (P27695 whole entry, looked up): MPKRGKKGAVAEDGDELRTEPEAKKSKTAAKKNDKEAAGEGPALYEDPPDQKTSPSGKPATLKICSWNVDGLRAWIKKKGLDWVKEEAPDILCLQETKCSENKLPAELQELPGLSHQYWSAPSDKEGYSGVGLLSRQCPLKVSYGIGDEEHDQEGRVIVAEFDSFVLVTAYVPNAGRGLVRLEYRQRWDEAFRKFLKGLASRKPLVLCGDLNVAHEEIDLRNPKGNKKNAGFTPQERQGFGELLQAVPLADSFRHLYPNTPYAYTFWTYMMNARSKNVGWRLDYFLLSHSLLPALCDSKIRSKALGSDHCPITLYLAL
Sequence of Ferritin light chain (Equus caballus) (P02791 2-175 limits assumed): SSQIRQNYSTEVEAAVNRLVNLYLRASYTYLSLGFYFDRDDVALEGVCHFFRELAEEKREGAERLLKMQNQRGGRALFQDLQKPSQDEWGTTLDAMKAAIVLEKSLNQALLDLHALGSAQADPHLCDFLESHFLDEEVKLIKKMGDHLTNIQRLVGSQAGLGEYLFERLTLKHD
Sequence of Thyrotropin receptor (Homo sapiens) (P16473 whole entry, looked up): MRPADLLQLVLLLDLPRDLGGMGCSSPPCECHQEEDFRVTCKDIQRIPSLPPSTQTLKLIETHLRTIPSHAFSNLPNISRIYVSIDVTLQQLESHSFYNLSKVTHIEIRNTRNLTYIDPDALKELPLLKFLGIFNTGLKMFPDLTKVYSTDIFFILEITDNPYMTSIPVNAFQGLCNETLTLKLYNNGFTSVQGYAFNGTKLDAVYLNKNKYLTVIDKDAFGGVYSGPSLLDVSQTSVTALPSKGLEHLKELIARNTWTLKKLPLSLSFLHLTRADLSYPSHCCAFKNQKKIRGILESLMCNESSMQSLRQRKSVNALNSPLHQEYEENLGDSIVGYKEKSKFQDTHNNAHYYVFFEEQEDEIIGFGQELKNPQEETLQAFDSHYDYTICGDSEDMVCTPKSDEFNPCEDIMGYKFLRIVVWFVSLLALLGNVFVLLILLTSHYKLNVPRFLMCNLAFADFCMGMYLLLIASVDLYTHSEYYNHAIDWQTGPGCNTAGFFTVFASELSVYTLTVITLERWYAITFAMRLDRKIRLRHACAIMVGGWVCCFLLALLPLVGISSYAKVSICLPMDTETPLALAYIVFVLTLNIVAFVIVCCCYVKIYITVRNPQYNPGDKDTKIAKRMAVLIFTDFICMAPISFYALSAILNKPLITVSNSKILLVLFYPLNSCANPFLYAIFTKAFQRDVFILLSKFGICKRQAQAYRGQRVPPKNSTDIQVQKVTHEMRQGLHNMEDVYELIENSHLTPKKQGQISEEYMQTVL

For `NC(=S)NCCCC(N)C(=O)O` (stereo unspecified), the result in experiment [1], in [4], in experiment [11], in experiment [13], in [17] and in experiment [18] was inactive. Further, the compound was classed as inactive in [20] and in [21]. The Potency entry in experiment [2], in experiment [3], in experiment [5], in [6], in [7] and in [8] was “inactive” each time. For the same compound, the Potency result in experiment [9], in [10], in experiment [12], in experiment [14] and in [15] was “inactive” each time. For the same compound, in experiment [16], the Potency is 20 µM (active). The activation in experiment [19] is -0.25%.
